# Target: PDE1C
# Assay: pooled miR-30 sensor sort-seq; sequence = guide strand
# Conditions: shRNA
# Further: reference of the scale not given here.
row,Sequence,sensor-assay potency score (higher = more potent)
1,TTTTCTTTGAATCATTTCCGAT,-1.12
2,AATTGTTTGACCAAAGACCGTA,0.319
3,ATTCTCTCCACAAATATCCCAG,-0.723
4,TTTGAGTAAAAATCTCACGTTG,-0.294
5,TTTTGTGCTTGCTGTATCCCAC,-0.201
6,TAGAGTGATCCTTCTTGTCTGT,0.0178
7,TTTTCCTCTGCTTCCTTCTTGG,-0.143
8,TGAACGATGCTCTTGAACCGGG,-0.343
9,TTTCTTTGAATCATTTCCGATG,-0.853

# Target: PDE8B
# Assay: as above
# Conditions: shRNA
row,Sequence,sensor-assay potency score (higher = more potent)
1,TAGCAAGCAATTATGCTGCTAT,0.445
2,ATTGATTATATTTATAACCTTT,-0.571
3,TACAATAATTTCATGATGCTTA,-0.231
4,TCTTAGTAAACACATACTCGTT,-0.91
5,TATATTTATAACCTTTGTGATG,-1.47
6,TTAGTAAACACATACTCGTTTC,-0.767
7,TTCATCTTTGGTACCCAGCTGA,-0.0849
8,ATCGCTCTGACTATCTTCCTTT,-0.16
9,TTAAAAACTCACATACTCCAAA,-0.433
10,TAAACACATACTCGTTTCCTGA,-0.83
11,AATCTCTAGAACTCTGTCCAAG,-1.58
12,TTGCATTCACAGTCGCTGCCTT,-0.0743

# Target: PDGFRB
# Assay: as above
# Conditions: shRNA
row,Sequence,sensor-assay potency score (higher = more potent)
1,TTGGTCAGTGTGAGCACGCTGG,-0.355
2,TAGCACTGGAGACTCGTTGATC,-0.385
3,TTGACGGCCACTTTCATCGTGG,-0.193
4,TCAGCTCTGACACATACCGGGT,-1.42
5,TAACAGGAGAGACAGCAACAGC,-1.23
6,AAAGTCACAGATCTTGACCAGC,-0.788
7,TCTTTTTGTAACCTTCGCCCAA,-0.683
8,TTTGATGGCATTGTAGAACTGC,0.772
9,TAGTCCACCGACTCGTCCTTGC,-0.654
10,TTGATCAAAGTTGCTCGGCAGG,-0.679
11,TTGCTGTAGAGCTCCGCGCTGG,-0.717

# Target: PDIA5
# Assay: as above
# Conditions: shRNA
row,Sequence,sensor-assay potency score (higher = more potent)
1,TAATTCAACCTTTTTGTCCTTC,0.526
2,TAGTCTTTCATGGTCTCCCTCC,-0.586
3,TTCAACGTAGGAAACTCTGAGA,-0.249
4,TCAACCTTTTTGTCCTTCGGGC,-0.306
5,TCATACTGGAACAAGAACCGTC,0.647
6,TTGCACATGCTGCACCAGGGGG,-1.31
7,TCAACTTTCATCTTCTTGCACA,-0.596
8,TTCTTCTTCAGGGTCTCCCGGA,-0.62

# Source: the OligoGym collection
